This is part of a sample that, as a whole, favours compounds with a hit. Of some 83,000 tested, about 20% had one in any assay.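 How to read the values: 0–100, growth inhibition (40 = 60% inhibited); 0, no net growth; -100 to 0, cell death (-40 = 40% of starting cells died; -100 = all dead).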 Calls of active or inactive are those of the source. The calls were made as follows: active = growth percent below 10; inactive = the rest.

The text below walks through data of PubChem BioAssay (NCI).

In the experiment the test system is HL-60(TB) leukemia. Briefly: NCI-60 one-dose screen, 48 h (100 = growth as untreated, 0 = no growth, -100 = all killed). As to conditions: 10 µM unless noted.
In the case of `Nc1ccc(C(=O)Nc2cccc(C(=O)Nc3ccc4c(O)c(N=Nc5ccc(N=Nc6ccc(S(=O)(=O)O)cc6)cc5)c(S(=O)(=O)O)cc4c3)c2)cc1`, the growth is 89.1% (inactive).

Turning to `[2H]C([2H])([2H])Oc1cc(F)ccc1/C=C/C(=O)/C=C(/C=C/c1ccc(F)cc1OC([2H])([2H])[2H])OB(F)F`, the growth was 11.6% (inactive).

As to `N=C(N)c1ccc(-c2ccc(-c3ccc(F)cc3)s2)s1`, the growth is -57.6% (active).

Turning to `O=C(/C(=C\c1c(-c2ccccc2)[nH]c2ccccc12)S(=O)(=O)c1ccccc1)c1ccccc1`, the growth is -18.2% (active).

In the case of `Cc1c(NC(=O)c2sc3nc4c(cc3c2N)CN(Cc2ccccc2)CC4)cccc1C(F)(F)F`, the growth was 3.22% (active).

As to `CCCCCCCCCCOC(=O)c1nn(C(C)=O)c2cc(C)c(C)cc12`, the growth is 101% (inactive).

`N=C(N)c1ccc(-c2ccc(-c3ccc(Cl)cc3Cl)o2)nc1`: the growth is -26.7% (active).

Take `CC1=C[C@H]2c3c(c(O)c(O)c4oc5cc(O)ccc5c(=O)c34)[C@H](c3cc(O)c(O)c4oc5cc(O)ccc5c(=O)c34)[C@H]2C(C)(C)C1`: the growth is 17.8% (inactive).

For the compound `O=C(Nc1cccc(-n2ccc3c(NC(=O)c4ccccc4)nccc32)c1)Nc1ccc(Cl)c(C(F)(F)F)c1`, the growth was -22.8% (active).

On to `CC(=O)Nc1ccc(S(=O)(=O)N/N=C(\C)c2ccc(C)cc2C)cc1`, for which the growth is 86.4% (inactive).

With `CCN(CC)c1ccc(/C=C(\C#N)c2cc3ccccc3[nH]2)cc1`, the growth is 45.6% (inactive).

For the compound `CCOC(=O)C(=O)CC(=O)c1ccccc1`, the growth is 95.5% (inactive).
